We go through 70 molecules from PubChem BioAssay AID686979 (National Center for Advancing Translational Sciences (NCATS), 2013).

Screen size: about 420,000 compounds; about 50,000 (12%) were called active. Where a call stands in place of a potency, no number is given. Roughly 26% stayed inconclusive and do not appear here. The call rests on the fitted dose curve; in most records, active means well fitted inhibition curve with a large enough effect; inconclusive means small, poorly fitted or top-dose-only effect; inactive means flat fitted curve, though single readings scatter. Many of the other results were omitted from the sample, so actives are more common in it than they were.
Potency means the concentration at half of the fitted maximal effect.

The test in a line: qHTS for Inhibitors of human tyrosyl-DNA phosphodiesterase 1 (TDP1): qHTS in cells in presence of CPT. Further: nearly all actives have a fitted effect of over 55% in size. Conditions: chicken DT40 Tdp1-/-;hTDP1 cells + 20 nM CPT, ATP luminescence, 48 h; series mostly up to 46.2 µM. The procedure, abridged: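 Chicken DT40 Tdp1-/- cells stably complemented with human TDP1 were seeded at 400 cells/well in medium containing 20 nM camptothecin, exposed to pin-transferred compounds, and grown at 37 °C for at least 48 hr. Viability was read as ATP luminescence.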
In general terms: qHTS replaces the single test concentration by a dilution series.
Regarding `CN1CCn2cnc(C(=O)NCC(=O)OC(C)(C)C)c2C1=O`, the Potency result was “inactive”.

For the molecule `O=C(CSc1nnnn1-c1ccccc1)NCc1ccco1`, the Potency result was “inactive”.

Turning to `CCCCn1c(N)c(N(CC(C)C)C(=O)C2CSC3(C)CCC(=O)N23)c(=O)[nH]c1=O` (stereo not given), the Potency entry is “inactive”.

Regarding `Cc1ccc(CCNC(=O)CN2C(=O)CSc3ccc(S(=O)(=O)N4CCOCC4)cc32)cc1`, the Potency result was “inactive”.

In the case of `CCN(CC)CCNC(=O)c1ccc(NC(=O)c2cc(-c3ccncc3)nc3ccccc23)cc1`, the Potency was 14.6 µM (active).

For the molecule `CCN(CC)S(=O)(=O)c1ccc(OC(C)C)c(N)c1`, the Potency entry was “inactive”.

For the molecule `COc1cc(C(=O)NCCS(=O)(=O)N2CCN(c3ccccc3)CC2)cc(OC)c1OC`, the Potency was 20.6 µM (active).

As to `Cc1nc2ccc(C(=O)N3CCN(c4ccccc4)CC3)cc2s1`, the Potency result is “inactive”.

With `Cc1cccc2c(=O)n3c(nc12)CCCCC3`, the Potency result is “inactive”.

With `COc1ccccc1C(=O)NC(=S)Nc1ccccc1N1CCCCC1`, the Potency entry was “inactive”.

On to `COCCCNc1nc2ccccc2nc1NS(=O)(=O)c1ccc(F)cc1`, for which the Potency result was “inactive”.

As for `O=C(c1cccs1)N(Cc1cc2ccccc2[nH]c1=O)CC1CCCO1` (stereo not given), the Potency entry was “inactive”.

`CN(c1ccccc1)S(=O)(=O)c1ccc(Cl)c(C(=O)OCC(=O)NCc2ccco2)c1`: the Potency result was “inactive”.

For `O=C(CSc1oc(-c2ccccc2)nc1S(=O)(=O)c1ccc(Br)cc1)NC1CCCCC1`, the Potency entry is “inactive”.

Turning to `CC(C)c1ccc(NC(=S)NC2CC3C=CC2C3)cc1` (stereo not given), the Potency was 14.6 µM (active).

On to `COc1ccc(C2CC(=O)NC(=O)C2)cc1`, for which the Potency entry was “inactive”.

On to `COc1ccc(-c2ccc(CCC(=O)O)n2-c2ccc(O)cc2)cc1`, for which the Potency entry is “inactive”.

As for `Cc1cccc(NC(=O)CN2CCN(C(=O)C3CCN(C(=O)/C=C/c4ccccc4)CC3)CC2)c1C`, the Potency is 16.4 µM (active).

For `Cc1ccc(NC(=O)NC(=O)CSc2nnc(-c3ccc(OC(F)F)cc3)n2N)c(C)c1`, the Potency result was “inactive”.

As to `C=CCN(c1ccc(Cl)cc1)S(=O)(=O)c1cccc(C(=O)OCC(=O)N(C)C)c1`, the Potency result is “inactive”.

With `O=C(c1ccc(CN2CCOCC2)cc1)N1CCN(c2ccccc2F)CC1`, the Potency result was “inactive”.

Turning to `Cc1cs/c(=N\N=C\c2ccc(O)cc2)n1Cc1ccco1`, the Potency entry was “inactive”.

As to `CN1CC(=O)N=C1N`, the Potency entry is “inactive”.

Regarding `O=c1[nH]n2c(=O)c3c([nH]c2c1N=Nc1ccccc1)CCC3`, the Potency entry is “inactive”.

As to `CCCOc1cc(C)c(S(=O)(=O)n2nnc3ccccc32)cc1C`, the Potency result is “inactive”.

For `COc1ccc(N(CC(=O)Nc2ccc(C)cc2C)S(=O)(=O)c2ccccc2[N+](=O)[O-])c(OC)c1`, the Potency result is “inactive”.

As to `O=C(Nc1cccc(F)c1)c1coc(=O)c(Br)c1`, the Potency is 1.3 µM (active).

For the molecule `CC1CCN(c2oc(-c3ccccc3F)nc2C#N)CC1`, the Potency was 16.4 µM (active).

As to `COc1cc(C(=O)NCc2ccncc2)cc(Br)c1OCc1ccccc1`, the Potency is 18.4 µM (active).

With `O=C(c1cc(-c2ccc(Cl)s2)nc2ccccc12)N1CCOCC1`, the Potency entry is “inactive”.

Turning to `CC(C)C(C(=O)NCc1ccco1)N(CC1CCCO1)C(=O)CNS(=O)(=O)c1ccc(F)cc1` (stereo not given), the Potency entry is “inactive”.

On to `Clc1nc(NC2CCCC2)nc(N2CCOCC2)n1`, for which the Potency result is “inactive”.

Turning to `CCn1c(C)cc(=O)cc1-c1ccc(Cl)cc1`, the Potency entry is “inactive”.

Regarding `C=Cn1c(C(=O)O)ccc1-c1ccc(OC)cc1`, the Potency entry was “inactive”.

As for `Cc1oc(-c2ccccc2Cl)[n+]([O-])c1C`, the Potency is 14.6 µM (active).

`CCCCC1N2CC3([N+](=O)[O-])CN1CC([N+](=O)[O-])(C2)C3(C)C` (stereo not given): the Potency entry was “inactive”.

With `CC(C)CC(=O)NC(=S)NCc1ccccc1`, the Potency result was “inactive”.

Turning to `Cc1ccc(NNC(=O)c2cccs2)cc1Cl`, the Potency entry is “inactive”.

On to `C/C(=N\NC(=S)NC(C)C)c1ccc(C(C)(C)C)cc1`, for which the Potency was 23.1 µM (active).

Consider `O=C(OC1CCCCC1=O)c1cccc(S(=O)(=O)NCc2ccccc2)c1` (stereo not given), for which the Potency entry was “inactive”.

On to `Cc1cccc(C)c1OCC(=O)NC(Cc1c[nH]c2ccccc12)C(=O)O` (stereo not given), for which the Potency entry is “inactive”.

On to `COc1ccc(S(=O)(=O)N2CCC(C(=O)N3CCCC3)CC2)cc1C`, for which the Potency result was “inactive”.

For the molecule `Cc1noc(C)c1S(=O)(=O)N(C)C[C@H]1Oc2c(NC(=O)Nc3ccc4c(c3)OCO4)cccc2C(=O)N([C@H](C)CO)C[C@@H]1C`, the Potency entry was “inactive”.

As to `COC(=O)c1cc(C(=O)CSc2nc(C)cc(C)n2)ccc1O`, the Potency result was “inactive”.

On to `CSCCC(NS(=O)(=O)c1ccc(C)cc1)C(=O)N1CCCC1` (stereo not given), for which the Potency entry was “inactive”.

Turning to `Cc1ccc(OCC(=O)Nc2ccc(NC(=O)c3cccs3)cc2)c(C)c1`, the Potency entry is “inactive”.

Take `CCCN1CCN(CCCNC(=O)Cn2nc(CC)n3c(cc4occc43)c2=O)CC1`: the Potency result is “inactive”.

With `Cc1cc(C)c(S(=O)(=O)N2C=CC(C(F)(F)F)=NCC2)c(C)c1`, the Potency entry was “inactive”.

`CCC(CO)Oc1cc(NC(=O)c2cccc(F)c2)c2ncn(C(C)C)c2c1` (stereo not given): the Potency entry was “inactive”.

For the molecule `CC[C@]1(C(=O)OC)[C@H]2C(=O)N(C)C(=O)[C@H]2[C@H]2CN(C)C(=NCc3ccccc3)N21`, the Potency entry was “inactive”.

Consider `C/C=C1\C2C=C(C)CC1(N)c1ccc(=O)[nH]c1C2` (stereo not given), for which the Potency entry was “inactive”.

In the case of `COc1ccc(CNCCCNCc2ccc(OC)c(OC)c2)cc1OC`, the Potency entry was “inactive”.

As to `Cc1ccccc1OCc1nc2c3cnn(-c4ccccc4F)c3ncn2n1`, the Potency entry was “inactive”.

Regarding `COc1ccc(Cl)cc1CSc1ncn[nH]1`, the Potency entry was “inactive”.

Consider `COc1ccc(C)cc1Nc1nc2ccccc2c2nnc(C)n12`, for which the Potency result was “inactive”.

In the case of `COc1ccc(S(=O)(=O)NCC(=O)NC2CC2)cc1OC`, the Potency entry was “inactive”.

As for `COC(=O)Cn1cc(C(=O)c2cccs2)c2ccccc21`, the Potency entry is “inactive”.

With `O=C(Cn1cnc2c(oc3ccccc32)c1=O)Nc1ccc(OC(F)(F)F)cc1`, the Potency entry was “inactive”.

Turning to `CCc1cc(=O)oc2cc(C)cc(OCC(=O)N3CCC[C@@H]3C(=O)O)c12`, the Potency entry is “inactive”.

As to `COc1ccc(-c2nc3ccccc3c(=O)n2CCc2ccc(O)cc2)cc1`, the Potency was 14.6 µM (active).

Regarding `CC(=O)N1CCC2(CC1)CCN(c1ccncc1)CC2`, the Potency entry was “inactive”.

`CCOc1ccc(Nc2nc(Cl)nc(N3CCN(c4ccc(OC)cc4)CC3)n2)cc1`: the Potency was 18.4 µM (active).

As to `O=c1c2cccnc2n(Cc2cccc(F)c2)c(=O)n1Cc1ccccc1Cl`, the Potency was 14.6 µM (active).

As to `CC1=C(C(=O)N2CCOCC2)CC(CC(=O)NCCCN(C)C)C(=O)N1Cc1ccc(C(C)(C)C)cc1` (stereo not given), the Potency result is “inactive”.

On to `COc1ccc(CCOC(=O)CNC(=O)c2ccc(Cl)cc2Cl)cc1`, for which the Potency result is “inactive”.

On to `O=C(Nc1nnc(-c2ccc(Cl)cc2)o1)c1ccccc1Br`, for which the Potency was 23.1 µM (active).

`CC(=O)C1=C(C)NC(=O)NC1c1ccc2c(c1)OCO2` (stereo not given): the Potency result was “inactive”.

As for `Cc1ccc(S(=O)(=O)NC2CCCCCC2)cc1`, the Potency result was “inactive”.

Turning to `CC(=O)N1CCN(CC(C)(C)NS(=O)(=O)c2ccc(C)cc2)CC1`, the Potency entry was “inactive”.

As for `C/C(=N\NC(=O)c1cccnc1)c1ccc(-n2ccnc2)cc1`, the Potency entry is “inactive”.
